Experimental findings from PubChem BioAssay AID624255 (Broad Institute, 2012) are described below.

Values joined by “and” are separate entries in the source; they are usually repeats but may differ in a detail not shown here. Equal entries are not always repeated. Among all 77,000 compounds or so, about 4,600 (6%) were called active. Inconclusive results (about 1%) are left out. This excerpt belongs to a sample that is enriched for actives. Unmarked numbers belong to inactive results.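 How the source made its calls: active means mean inhibition above about 93%, with at least 55% of replicates each passing it (limit read from the data, passing the limit was not always enough); inconclusive means only one of those two conditions holds; inactive means neither condition holds.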

The nature of the experiment: T. cruzi intracellular proliferation inhibitors, primary screen, cell-based, beta-gal Tulahuen parasites, NIH3T3 host, luminescence (AID 624255). The following applies: T. cruzi beta-gal in NIH3T3, GalScreen luminescence, 90 h; at 8.34 µM; stronger effect = higher value.
For the compound `O=S(=O)(Cc1ccccc1)N1CCCCN2[C@@H](CO)[C@@H](c3ccc(-c4ccc(F)cc4)cc3)[C@@H]2C1`, the inhibition was 98.2% (active). With `C[C@H]1CN([C@@H](C)CO)C(=O)CCCn2nncc2CO[C@H]1CN(C)Cc1ccccc1` the figure was -4.75%; with `O=C(Nc1cc(F)ccc1F)N1CCCCN2[C@H](CO)[C@@H](c3ccc(-c4cncnc4)cc3)[C@H]2C1`, 106% (active); with `COc1ccc(S(=O)(=O)N2CCCCN3[C@H](CO)[C@@H](c4ccc(C#CC(C)C)cc4)[C@H]3C2)cc1`, 106% (active).

Take `CCS(=O)(=O)Nc1ccc2c(c1)C(=O)N(C)[C@H]1CC[C@H](CC(=O)N[C@@H]3CCN(Cc4ccccc4)C3)O[C@H]1CO2`: the inhibition is 71.7%. With `COc1cccc(S(=O)(=O)N[C@H]2CC[C@@H](CC(=O)NCc3ccc(F)cc3)O[C@@H]2CO)c1` the figure was 47.6%; with `O=C(c1cccnc1)N1CC[C@@H]2[C@@H](CO)Nc3ccc(-c4ccccc4)cc3[C@@H]21`, 77.8%.

Turning to `OC[C@@H]1Nc2ccc(-c3ccc(F)cc3)cc2[C@@H]2[C@H]1CCN2Cc1ccc(F)cc1`, the inhibition was 22.6%. As for `Cc1ccc(S(=O)(=O)Nc2ccc3c(c2)C(=O)N([C@@H](C)CO)C[C@H](C)[C@@H](CN(C)C(=O)Nc2ccc(F)cc2)OCCCC[C@H](C)O3)cc1`, the figure is 92.5%. As for `COc1ccc(S(=O)(=O)Nc2ccc3c(c2)C(=O)N([C@@H](C)CO)C[C@H](C)[C@@H](CN(C)S(=O)(=O)c2ccc(F)cc2)OCCCC[C@H](C)O3)cc1`, the inhibition is 85%. For the compound `O=C(Nc1ccc2c(c1)[C@@H]1C[C@H](CC(=O)N3CCOCC3)O[C@@H](CO)[C@@H]1O2)c1ccc2c(c1)OCO2`, the inhibition is 103% (active).

In the case of `N#C[C@H]1[C@@H](c2ccc(C3=CCCCC3)cc2)[C@@H](CO)N1C(=O)NC1CCCCC1`, the inhibition is 101% (active).

In the case of `O=C(C[C@@H]1C[C@H]2c3cc(NC(=O)Nc4ccccc4)ccc3O[C@H]2[C@@H](CO)O1)NCc1cccnc1`, the inhibition was -4.79%. As for `C[C@H]1CN([C@@H](C)CO)S(=O)(=O)c2ccc(C#Cc3ccncc3)cc2O[C@@H]1CN(C)C(=O)Nc1ccc2c(c1)OCO2`, the figure is 86.1%. As for `COCCNC[C@@H]1[C@H](c2ccccc2)[C@H](CO)N1c1nc(C)c(C)s1`, the figure is 100% (active). Turning to `CC(C)C#Cc1cnc2c(c1)C(=O)N([C@H](C)CO)C[C@@H](C)[C@H](CN(C)Cc1ccccc1)O2`, the inhibition is -6.87%. With `CC(=O)Nc1ccc2c(c1)C(=O)N(C)[C@@H]1CC[C@@H](CC(=O)NCC3CCCCC3)O[C@@H]1CO2` the figure was 8.56%; with `CC=Cc1ccc2n(c1=O)C[C@@H]1[C@@H](CO)[C@H](C(=O)NCCc3ccccc3)N(C(C)=O)[C@H]21` (mixture of isomers), 28.7%.

`CN1c2ccc(-c3ccccc3)cc2[C@@H]2[C@@H](CCN2C(=O)c2ccccc2)[C@H]1CO`: the inhibition was 62.4%. As for `COCC#Cc1cnc2c(c1)C(=O)N([C@H](C)CO)C[C@@H](C)[C@@H](CN(C)C(=O)Nc1cccc(F)c1)O2`, the inhibition was 8.75%. Turning to `C[C@@H](NC(=O)[C@H]1[C@H](CO)[C@H]2Cn3c(cccc3=O)[C@@H]1N2Cc1cccnc1)c1ccccc1`, the inhibition was 50%. As for `C/C=C/c1ccc2c(c1)O[C@H](CN(C)Cc1ccccc1)[C@H](C)CN([C@@H](C)CO)S2(=O)=O`, the figure is 62.6%; as for `C[C@@H]1CN([C@@H](C)CO)C(=O)CCCn2cc(nn2)CO[C@@H]1CN(C)S(=O)(=O)c1cccc(F)c1`, -8.28%. As for `Cc1ccc(S(=O)(=O)N(C)C[C@@H]2Oc3ncc(-c4cc5ccccc5o4)cc3C(=O)N([C@H](C)CO)C[C@@H]2C)cc1`, the figure is 117% (active).

Take `C[C@@H]1CN([C@H](C)CO)C(=O)c2cc(NC(=O)CCCN(C)C)ccc2O[C@@H](C)CCCCO[C@@H]1CN(C)Cc1ccncc1`: the inhibition is 14.7%.

Consider `C/C=C/c1cnc2c(c1)C(=O)N([C@@H](C)CO)C[C@@H](C)[C@H](CN(C)Cc1ccccc1)O2`, for which the inhibition was -55.6%. With `O=C(C1CCCC1)N1CCCCN2[C@@H](CO)[C@H](c3ccc(-c4cccc(F)c4)cc3)[C@@H]2C1` the figure was 111% (active); with `CO[C@@H]1CN(C)C(=O)c2cc(NC(=O)NC(C)C)ccc2OC[C@@H](C)N(CC2CC2)C[C@@H]1C`, -28.4%; with `C[C@@H]1CN([C@H](C)CO)C(=O)c2cc(NC(=O)c3ccccc3)ccc2O[C@@H](C)CCCCO[C@H]1CN(C)C(=O)c1ccncc1`, -20.8%. As for `O=C(C1CCOCC1)N1C[C@H]2[C@@H](c3ccccc31)[C@@H](CO)N2Cc1ccccc1F`, the figure is -22.5%; as for `CO[C@@H]1CN(C)C(=O)c2ccc(NC(=O)Nc3c(C)noc3C)cc2OC[C@H](C)N(CC2CC2)C[C@H]1C`, 91.1%.

Consider `CNC[C@@H]1OCCCC[C@H](C)Oc2ccc(NC(=O)Nc3ccccc3)cc2C(=O)N([C@H](C)CO)C[C@H]1C`, for which the inhibition is 28.6%. As for `C[C@H]1CN([C@@H](C)CO)C(=O)c2cc(C#Cc3ccc(F)cc3)cnc2O[C@@H]1CN(C)C(=O)Nc1ccc(F)cc1`, the figure is 25%; as for `COc1ccc(S(=O)(=O)N(C)C[C@@H]2OCc3ccccc3-c3ccccc3C(=O)N([C@@H](C)CO)C[C@@H]2C)cc1`, 28.9%; as for `CC(C)C#Cc1ccc([C@@H]2[C@@H](C#N)N(C(=O)C3CC3)[C@@H]2CO)cc1`, 68.6%. With `C[C@@H]1CN([C@@H](C)CO)C(=O)CCCn2cc(nn2)CO[C@@H]1CN(C)S(=O)(=O)c1ccccc1F` the figure was 112% (active). As to `CC(C)NC(=O)Nc1ccc2c(c1)C(=O)N([C@@H](C)CO)C[C@@H](C)[C@@H](CN(C)S(=O)(=O)c1ccc(F)cc1)OCCCC[C@H](C)O2`, the inhibition was -55.2%. As for `COCC#Cc1ccc2c(c1)O[C@@H](CN(C)C(C)=O)[C@H](C)CN([C@H](C)CO)S2(=O)=O`, the figure is -30.8%; as for `O=C(c1cccc(F)c1)N1CCCCN2[C@@H](CO)[C@H](c3ccc(-c4cncnc4)cc3)[C@@H]2C1`, 83.5%. As for `C[C@@H]1CN([C@H](C)CO)C(=O)c2cc(C#CCN(C)C)cnc2O[C@H]1CN(C)C(=O)NC1CCCC1`, the figure is -10.7%; as for `CC=Cc1ccc2n(c1=O)C[C@@H]1[C@@H](CO)[C@H](C(=O)NCC(F)(F)F)N(CCc3ccccc3)[C@H]21` (mixture of isomers), 47.7%; as for `COc1ccc(CN(C)C[C@H]2OCCCC[C@H](C)Oc3ccc(NC(=O)Nc4ccc5c(c4)OCO5)cc3C(=O)N([C@H](C)CO)C[C@@H]2C)cc1`, 98.7% (active). As for `CN1C(=O)c2cc(NC(=O)Nc3ccccc3F)ccc2OC[C@H]2O[C@H](CC(=O)NCc3ccc(-c4ccccc4)cc3)CC[C@H]21`, the figure is 101% (active); as for `CO[C@@H]1CN(C)C(=O)c2ccc(NS(=O)(=O)c3cn(C)cn3)cc2OC[C@H](C)N(CCC(F)(F)F)C[C@@H]1C`, 40.1%. As for `C[C@H]1CN([C@@H](C)CO)C(=O)c2cc(C#Cc3ccccc3F)cnc2O[C@H]1CN(C)C`, the inhibition is 87.2%.

`C[C@@H]1CN([C@@H](C)CO)C(=O)c2cccc(NC(=O)c3nc4ccccc4s3)c2O[C@H]1CN(C)S(=O)(=O)c1cccs1`: the inhibition was 82.6%. As to `O=C(NCC1CC1)[C@@H]1[C@@H](CO)[C@@H]2Cn3c(ccc(C4=CCCC4)c3=O)[C@H]1N2CCC(F)(F)F`, the inhibition is -0.412%. As for `O=C(Nc1cc(Cl)cc(Cl)c1)N[C@@H]1CC[C@H](CCNS(=O)(=O)c2cccc(F)c2)O[C@H]1CO`, the figure is 17.2%; as for `CC(=O)N1[C@@H](CO)[C@H](c2ccccc2)[C@@H]1CN(C)C(=O)CN1CCOCC1`, 50.9%. With `O=C(c1ccncc1)N1CCCCN2[C@H](CO)[C@H](c3ccc(-c4ccccc4)cc3)[C@H]2C1` the figure was 103% (active). As for `C[C@@H]1CN([C@H](C)CO)C(=O)c2cc(NC(=O)Nc3ccccc3)ccc2O[C@H]1CN(C)Cc1ccc(Cl)c(Cl)c1`, the figure is -217%; as for `Cc1ccc(S(=O)(=O)N2C[C@@H](O)COC[C@@H]3O[C@H](CC(=O)NCc4ccc(Cl)c(Cl)c4)CC[C@H]32)cc1`, 97.5% (active). For `O=C(C[C@H]1CC[C@H](NC(=O)c2ccc3c(c2)OCO3)[C@H](CO)O1)NCc1ccc(Oc2ccccc2)cc1`, the inhibition was -47.4%. Consider `C[C@@H]1CCCCO[C@H](CN(C)S(=O)(=O)c2ccc(Cl)cc2)[C@@H](C)CN([C@H](C)CO)C(=O)c2cc(NC(=O)Nc3ccc4c(c3)OCO4)ccc2O1`, for which the inhibition is 82.9%. With `CO[C@@H]1CN(C)C(=O)c2cc(NC(=O)c3cccc(F)c3)ccc2OC[C@H](C)N(C)C[C@@H]1C` the figure was 13.5%; with `CCCNC(=O)N(C)C[C@H]1Oc2ncc(C#CC(C)C)cc2C(=O)N([C@@H](C)CO)C[C@@H]1C`, 53.3%; with `C[C@@H]1CN([C@@H](C)CO)C(=O)c2cc(NC(=O)Nc3ccc4c(c3)OCO4)ccc2O[C@@H](C)CCCCO[C@H]1CN(C)C(=O)Nc1ccc(C(F)(F)F)cc1`, 105% (active).

For `O=S(=O)(c1ccccc1)N1CCCCN2[C@H](C1)[C@H](c1ccc(-c3ccccc3)cc1)[C@@H]2CO`, the inhibition is 94.7%. As for `C[C@@H]1CN([C@@H](C)CO)C(=O)c2cc(C#CC3CC3)cnc2O[C@@H]1CN(C)C(=O)Cc1ccccn1`, the figure is 51.4%; as for `CC=Cc1ccc2n(c1=O)C[C@@H]1[C@@H](CO)[C@H](C(=O)N[C@@H](C)c3ccccc3)[C@H]2N1Cc1ccncc1` (mixture of isomers), 25.6%; as for `CCC(=O)N1CC[C@@H]2[C@@H](CO)N(C)c3ccc(-c4cccc(OC)c4)cc3[C@@H]21`, 104% (active).

For the compound `CC(=O)N(C)C[C@H]1Oc2cc(C#CC3CC3)ccc2S(=O)(=O)N([C@H](C)CO)C[C@@H]1C`, the inhibition is 21.1%. On to `C[C@@H]1CN([C@H](C)CO)S(=O)(=O)c2ccc(C#CC3CCCCC3)cc2O[C@H]1CN(C)C(=O)Cc1ccncc1`, for which the inhibition was 92.8% and 91.8%.

Turning to `N#C[C@H]1[C@@H](c2ccc(C#CC3CCCC3)cc2)[C@H](CO)N1C(=O)Nc1ccc(F)cc1`, the inhibition was 92.8%.
